FUS suppressor: rescues growth of FUS-expressing yeast; S. cerevisiae FUS-expressing, growth rescue, OD600, 24 h; Potency, µM (titrated, usually from 76.6 µM), actives largely listed as activators; hit rate 0.24% among 390,000; AID 1347120;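 also: plate controls were DMSO vehicle for no effect and reference control for full effect; nearly all actives have a fitted effect of over 55% in size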
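Quantitative HTS measuring growth restoration of FUS-toxic yeast. Galactose-induced cells (OD 0.005) were exposed 24hr at 30C to compounds at several concentrations, then absorbance at 600 nm was recorded.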
Abeta yeast res: restores growth of yeast expressing A-beta42 peptide; yeast expressing A-beta42, growth rescue, OD600, 48 h; response scale: 0% DMSO, 100% iron-clioquinol control; hit rate 0.063% among 410,000; Potency, µM (series often up to 46.1 µM), most hits filed as activators; also: nearly all actives have a fitted effect of over 55% in size
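Yeast growth medium received pinned compounds, then yeast cells expressing toxic A-beta were added; plates incubated at 30 C for 48 hr. Growth read as absorbance at 600 nm, normalized to DMSO and equimolar FeCl3 plus clioquinol controls.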
TDP43 rescue: inhibitors of TDP-43 toxicity in yeast. TDP-43 expressing yeast growth rescue, BacTiter-Glo, 24 h. Potency, µM (doses to about 46.1 µM), without a hit: at the top dose growth rescue (activation), hits mostly activators. hit rate 1.8% among 410,000. AID 652104; also: % of control where 0% means no effect; nearly all actives have a fitted effect of over 50% in size
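Yeast expressing TDP-43 (pregrown in raffinose, seeded at OD600=0.02 in galactose medium) exposed to compounds 24 hr at 30 deg C. Growth read by BacTiter-Glo luminescence; rescue of toxicity appears as increased signal.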
aSyn rescue: rescues yeast growth from alpha-synuclein toxicity. Yeast expressing alpha-synuclein, growth rescue, BacTiter-Glo, 24 h. Potency, µM (doses to about 46.1 µM), for the others: at the top dose growth rescue (activation), most hits filed as activators. AID 652106. hit rate 0.14% among 370,000; also: % of control where 0% means no effect; nearly all actives have a fitted effect of over 65% in size
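Galactose-induced alpha-syn yeast (OD600=0.02, raffinose-pregrown) + pinned cpd, 24 hr, 30 deg C; growth by BacTiter-Glo luminescence. Growth restoration scores as activation.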
* marks the source's active call; other numbers are inactive results; i = inactive; ? = inconclusive; . = not tested or not shown; ! = a repeat was not active. A selection: hits, their analogues and other compounds. The true share with any hit is near 2.1%. Calls follow the shape of the dose curve; as a rule, active = well fitted curve in the direction sought with a large enough effect; inconclusive = small, poorly fitted or top-dose-only effect, or another doubt; inactive = no such curve, though single readings can be large; an effect the other way counts as inactive or inconclusive. Potency is read from the fitted curve at half-maximal effect.

SMILES | FUS suppressor | Abeta yeast res | TDP43 rescue | aSyn rescue
Cc1ccc(C2CC2C(=O)NNC(=S)Nc2cccc(Cl)c2)cc1 (stereo unspecified) | ? | i | 14µM* | -2%
O=C(Cn1nc(-c2ccccc2)c2c(c1=O)CCCC2)Nc1ccc(F)c(Cl)c1 | 10µM* | i | -6% | .
O=C(c1cc2cc(Br)ccc2o1)N1CCN(c2ccccc2)CC1 | . | i | 11% | 0%
Cc1ccc2oc(C(=O)NCc3ccc4c(c3)OCO4)c(C)c2c1 | i | i | 22µM* | -5%
O=C1SC(Nc2ccc(Cl)cc2)C(=O)N1Cc1ccccc1 (stereo unspecified) | i | ? | ? | .
Cc1cccc(/C(N)=N/OC(=O)c2ccc3c(c2)OCO3)c1 | i | i | ? | -72%
Fc1ccc(NCc2cccn2-c2nnc(N3CCOCC3)s2)cc1 | i | i | 26% | 26%
CCn1c(SCC(=O)Nc2nc(-c3ccc(C)cc3)cs2)nnc1-c1ccccc1O | i | i | 20µM* | -3%
C=CCN1C(=O)/C(=C/c2ccc(O)c(OC)c2)S/C1=N/c1nccs1 | . | i | 22µM* | 13%
COc1ccc2c(c1)OC[C@H]1[C@H]2N2C(=O)c3cc(Cl)ccc3NC(=O)[C@@]2(C)[C@H]1c1ccccc1 | i | i | 4.5µM* | 23%
CCOC(=O)[C@H]1[C@H]2COc3ccc(Br)cc3[C@@H]2N2C(=O)c3cc(F)c(F)cc3NC(=O)[C@@]12C | 28µM* | i | 29% | 1%
CC(=O)c1ccc(NC(=O)c2nc(-c3ccccc3)n(-c3ccccc3)n2)cc1 | i | i | 18µM* | .
Cc1ccc(C(=O)O/N=C(\N)c2ccccn2)cc1 | i | i | ? | -49%
CC1=C(C(=O)N(C(C)C)C(C)C)CC(CC(=O)NCc2cccc3ccccc23)C(=O)N1Cc1ccc(C(C)(C)C)cc1 (stereo unspecified) | 6.3µM* | i | 5% | ?
N#Cc1cn(Cc2cccc(Cl)c2)c2ccccc12 | . | i | 16µM* | 5%
O=C1CC(c2ccsc2)c2cc3c(cc2N1)OCCO3 (stereo unspecified) | i | ? | 0% | 8%
Cc1ccc(NC(=O)CN2CCC(NC(=O)C3CCCCC3)CC2)c(Br)c1 | i | i | -6% | 0%
O=C(Nc1ccc(F)cc1F)Nc1csc2ccccc12 | i | i | 11µM* | -23%
O=C(CCS(=O)(=O)c1ccc(F)cc1)Nc1ccc(N2CCN(Cc3ccccc3)CC2)cc1 | . | i | 19% | 3%
Cc1cc2ncn(-c3nnnn3-c3ccccc3)c2cc1C | i | i | 18µM* | 1%
CCOc1ncccc1C(=O)OCC(=O)NC(=O)NC(C)C | i | i | 5% | 9%
Clc1ccc(N2CCN(c3ccnc(Cl)n3)CC2)cc1 | i | i | 18µM* | ?
COc1cc(C(=O)Sc2ccc(C)cc2)cc(OC)c1OC | . | i | 28µM* | -21%
CCOC(=O)N1CCN(c2ccc(S(=O)(=O)N3CCC(C)CC3)cc2[N+](=O)[O-])CC1 | i | i | 22µM* | 3%
C#CCOCCOCCOCCNc1nc(N2CCN(C(=O)CCCCCCCCCCNC(=O)[C@@H](CCSC)n3cc(CCO)nn3)CC2)nc(N2CCN(C(=O)CCCCCCCCCCNC(=O)[C@H](CO)n3cc(CCCCCN)nn3)CC2)n1 | ? | i | 9% | -37%
SMILES | FUS suppressor | Abeta yeast res | TDP43 rescue | aSyn rescue
Oc1c(C(Nc2nc3ccccc3s2)c2ccco2)ccc2cccnc12 (stereo unspecified) | . | i | 20µM* | -14%
Cc1ccc(-n2ncc3c(NCCc4ccccc4)ncnc32)cc1C | i | i | ? | .
Cc1cccc2sc(N(Cc3cccnc3)C(=O)c3ccco3)nc12 | i | i | 18µM* | .
CC(=O)C1=C(c2ccc(Cl)c(Cl)c2)N(C(C)=O)n2cnnc2S1 | i | i | 10µM* | .
Cc1ccc(NC(=O)c2ccc3nc[nH]c3c2)c(O)c1 | i | i | 5% | -4%
CCOC(=O)c1c(NC(=O)c2cccnc2Cl)sc(C(=O)N(C)C)c1C | . | i | 10% | 4%
Fc1ccc2[nH]c(-c3cccs3)cc2c1 | i | ? | 20µM* | .
CS(=O)(=O)N1CCC(C(=O)Nc2ccccc2)CC1 | i | i | -9% | -5%
O=C(COc1ccc([N+](=O)[O-])cc1)Nc1cccnc1 | i | i | -9% | 5%
Cc1ccc(C)c(S(=O)(=O)N2C(=S)NC(=O)C2C(C)C)c1 (stereo unspecified) | i | i | 35µM* | 12%
COc1ccc(-c2csc(N3CCN(C(=O)c4ccco4)CC3)n2)cc1 | i | i | 20µM* | -15%
CN1C(=S)N(c2cccnc2)C(=O)/C1=C\c1ccc(C(C)(C)C)cc1 | i | i | 16µM* | ?
Cc1cccn2c(=O)c(/C=N/O)c(NCc3ccccc3)nc12 | i | i | 12% | 3%
O=C(NCC1CCCO1)c1ccc(C(=O)NCC2CCCO2)cc1 (stereo unspecified) | i | i | -20% | 3%
Cc1cn([C@H]2C[C@H](O)[C@@H](CNC(=O)[C@@H]3C[C@H](F)CN3)O2)c(=O)[nH]c1=O | i | i | 0% | 0%
c1ccc(-c2nc(-c3ccncc3)no2)cc1 | i | i | 5% | 3%
NC(=O)[C@H](Cc1cc2ccccc2s1)NC(=O)[C@@H]1CC2(CC(c3cccc(NC(=O)[C@@H]4CCC(=O)N4)c3)=NO2)CN1C(=O)/C=C/Sc1ccccc1 (stereo partly specified) | 28µM* | i | 0% | 2%
COc1ccc(C2=CC(=O)C[C@H](c3ccc(OC)c(OC)c3)C2)cc1 | i | i | 13% | 12%
Cc1nnc(SCCC(=O)Nc2nc(-c3ccccc3)ns2)s1 | i | i | ? | .
CCN(CC)c1nc(NN)nc(Nc2ccc(C)c(Cl)c2)n1 | i | ? | 13µM* | -9%
Cc1[nH]c2ccccc2c1SCCNC(=O)c1ccccc1F | i | 14µM* | 14µM* | .
Cc1ccc(N2CCN(C(=O)c3nn(C)c4c3CS(=O)(=O)c3ccccc3-4)CC2)c(C)c1 | 22µM*! | i | ? | 5%
Clc1ccc(OCCSc2ncccn2)c2ccccc12 | i | i | ? | .
NC(=O)N/N=C/c1sc(N2CCCCC2)nc1-c1cccs1 | i | i | -16% | 0%
CCNC(=S)Nc1ccc(N2CCCCC2)cc1 | i | i | 3% | -11%
